Experimental data: PubChem BioAssay (NCATS)
Inconclusive results are not listed. The source made the active and inactive calls. The call rests on the fitted dose curve; in most records, active means well fitted inhibition curve with a large enough effect; inconclusive means small, poorly fitted or top-dose-only effect; inactive means flat fitted curve, though single readings scatter.

These molecules were tested on CP192 (assay: qHTS profiling for inhibitors of Plasmodium falciparum proliferation (AID 504749; further: nearly all actives have a fitted effect of over 60% in size;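 on activity, negative = inhibition: 0% = DMSO vehicle and full inhibition = artemisinin control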)). Conditions: P. falciparum in erythrocytes, SYBR Green DNA, 72 h; series mostly up to 28.7 µM; activity, negative = inhibition: at the top concentration.
Method in brief: (§1)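 Infected RBCs, 0.3% parasitemia/2.5% Hct final; cpd 72 h, 37 C, 5% CO2; lysis buffer with saponin/triton/SYBR Green I, o/n RT dark; FI 485/535; norm. to artemisinin (0.29 uM) and DMSO.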
Potency means the concentration at half of the fitted maximal effect.

Structure (SMILES) | activity, negative = inhibition
CC(C)CN(C[C@@H](OP(=O)(O)O)[C@H](Cc1ccccc1)NC(=O)O[C@@H]1CCOC1)S(=O)(=O)c1ccc(N)cc1 | 1.43% (inactive)
CCC(C)n1ncn(-c2ccc(N3CCN(c4ccc(OCC5COC(Cn6cncn6)(c6ccc(Cl)cc6Cl)O5)cc4)CC3)cc2)c1=O (centres undefined) | -4.14% (inactive)
CC(C)CN(C[C@@H](O)[C@H](Cc1ccccc1)NC(=O)O[C@H]1CCOC1)S(=O)(=O)c1ccc(N)cc1 | -14.1% (inactive)

The molecules below were run on CP194 in the same assay as above. Conditions: P. falciparum in erythrocytes, SYBR Green DNA, 72 h; series mostly up to 28.7 µM; activity, negative = inhibition: at the top concentration.
Method in brief: as §1

Structure (SMILES) | activity, negative = inhibition
CC(C)CN(C[C@@H](OP(=O)(O)O)[C@H](Cc1ccccc1)NC(=O)O[C@@H]1CCOC1)S(=O)(=O)c1ccc(N)cc1 | 3.99% (inactive)
CCC(C)n1ncn(-c2ccc(N3CCN(c4ccc(OCC5COC(Cn6cncn6)(c6ccc(Cl)cc6Cl)O5)cc4)CC3)cc2)c1=O (centres undefined) | 3.48% (inactive)
CC(C)CN(C[C@@H](O)[C@H](Cc1ccccc1)NC(=O)O[C@H]1CCOC1)S(=O)(=O)c1ccc(N)cc1 | -19.2% (inactive)

These molecules were tested on CP201 in the same assay as above. Conditions: P. falciparum in erythrocytes, SYBR Green DNA, 72 h; series mostly up to 28.7 µM; activity, negative = inhibition: at the top concentration.
Method in brief: as §1

Structure (SMILES) | activity, negative = inhibition
CC(C)CN(C[C@@H](OP(=O)(O)O)[C@H](Cc1ccccc1)NC(=O)O[C@@H]1CCOC1)S(=O)(=O)c1ccc(N)cc1 | 0.0134% (inactive)
CCC(C)n1ncn(-c2ccc(N3CCN(c4ccc(OCC5COC(Cn6cncn6)(c6ccc(Cl)cc6Cl)O5)cc4)CC3)cc2)c1=O (centres undefined) | 0.416% (inactive)
CC(C)CN(C[C@@H](O)[C@H](Cc1ccccc1)NC(=O)O[C@H]1CCOC1)S(=O)(=O)c1ccc(N)cc1 | -22.8% (inactive)

Each molecule was assayed on CP217 in the same assay as above. Conditions: P. falciparum in erythrocytes, SYBR Green DNA, 72 h; series mostly up to 28.7 µM; activity, negative = inhibition: at the top concentration.
Method in brief: as §1

Structure (SMILES) | activity, negative = inhibition
O=C(O)c1cc(O)c2c(c1)[C@H]([C@H]1c3cc(C(=O)O)cc(O)c3C(=O)c3c(O[C@@H]4OC(CO)C(O)C(O)C4O)cccc31)c1cccc(O[C@@H]3OC(CO)C(O)C(O)C3O)c1C2=O (some centres undefined) | -4.95% (inactive)
CC(C)CN(C[C@@H](OP(=O)(O)O)[C@H](Cc1ccccc1)NC(=O)O[C@@H]1CCOC1)S(=O)(=O)c1ccc(N)cc1 | -0.756% (inactive)
CCC(C)n1ncn(-c2ccc(N3CCN(c4ccc(OCC5COC(Cn6cncn6)(c6ccc(Cl)cc6Cl)O5)cc4)CC3)cc2)c1=O (centres undefined) | 10.2% (inactive)
CC(C)CN(C[C@@H](O)[C@H](Cc1ccccc1)NC(=O)O[C@H]1CCOC1)S(=O)(=O)c1ccc(N)cc1 | -9.9% (inactive)

These molecules were tested on CP237 in the same assay as above. Conditions: P. falciparum in erythrocytes, SYBR Green DNA, 72 h; series mostly up to 28.7 µM; activity, negative = inhibition: at the top concentration.
Method in brief: as §1

Structure (SMILES) | activity, negative = inhibition | Potency
O=C(O)c1cc(O)c2c(c1)[C@H]([C@H]1c3cc(C(=O)O)cc(O)c3C(=O)c3c(O[C@@H]4OC(CO)C(O)C(O)C4O)cccc31)c1cccc(O[C@@H]3OC(CO)C(O)C(O)C3O)c1C2=O (some centres undefined) | 5.1% (inactive) | 
CC(C)CN(C[C@@H](OP(=O)(O)O)[C@H](Cc1ccccc1)NC(=O)O[C@@H]1CCOC1)S(=O)(=O)c1ccc(N)cc1 | 7.07% (inactive) | 
CCC(C)n1ncn(-c2ccc(N3CCN(c4ccc(OCC5COC(Cn6cncn6)(c6ccc(Cl)cc6Cl)O5)cc4)CC3)cc2)c1=O (centres undefined) |  | 5.01 µM (active)
CC(C)CN(C[C@@H](O)[C@H](Cc1ccccc1)NC(=O)O[C@H]1CCOC1)S(=O)(=O)c1ccc(N)cc1 | -0.53% (inactive) | 

These molecules were tested on CP238 in the same assay as above. Conditions: P. falciparum in erythrocytes, SYBR Green DNA, 72 h; series mostly up to 28.7 µM; activity, negative = inhibition: at the top concentration.
Method in brief: as §1

Structure (SMILES) | activity, negative = inhibition
O=C(O)c1cc(O)c2c(c1)[C@H]([C@H]1c3cc(C(=O)O)cc(O)c3C(=O)c3c(O[C@@H]4OC(CO)C(O)C(O)C4O)cccc31)c1cccc(O[C@@H]3OC(CO)C(O)C(O)C3O)c1C2=O (some centres undefined) | -0.397% (inactive)
CC(C)CN(C[C@@H](OP(=O)(O)O)[C@H](Cc1ccccc1)NC(=O)O[C@@H]1CCOC1)S(=O)(=O)c1ccc(N)cc1 | 6.18% (inactive)
CCC(C)n1ncn(-c2ccc(N3CCN(c4ccc(OCC5COC(Cn6cncn6)(c6ccc(Cl)cc6Cl)O5)cc4)CC3)cc2)c1=O (centres undefined) | 0.291% (inactive)
CC(C)CN(C[C@@H](O)[C@H](Cc1ccccc1)NC(=O)O[C@H]1CCOC1)S(=O)(=O)c1ccc(N)cc1 | -19.8% (inactive)

These molecules were tested on CP247 in the same assay as above. Conditions: P. falciparum in erythrocytes, SYBR Green DNA, 72 h; series mostly up to 28.7 µM; activity, negative = inhibition: at the top concentration.
Method in brief: as §1

Structure (SMILES) | activity, negative = inhibition
O=C(O)c1cc(O)c2c(c1)[C@H]([C@H]1c3cc(C(=O)O)cc(O)c3C(=O)c3c(O[C@@H]4OC(CO)C(O)C(O)C4O)cccc31)c1cccc(O[C@@H]3OC(CO)C(O)C(O)C3O)c1C2=O (some centres undefined) | -8.43% (inactive)
CC(C)CN(C[C@@H](OP(=O)(O)O)[C@H](Cc1ccccc1)NC(=O)O[C@@H]1CCOC1)S(=O)(=O)c1ccc(N)cc1 | 5.31% (inactive)
CCC(C)n1ncn(-c2ccc(N3CCN(c4ccc(OCC5COC(Cn6cncn6)(c6ccc(Cl)cc6Cl)O5)cc4)CC3)cc2)c1=O (centres undefined) | 3.92% (inactive)
CC(C)CN(C[C@@H](O)[C@H](Cc1ccccc1)NC(=O)O[C@H]1CCOC1)S(=O)(=O)c1ccc(N)cc1 | 1.74% (inactive)

The molecules below were run on CP250 in the same assay as above. Conditions: P. falciparum in erythrocytes, SYBR Green DNA, 72 h; series mostly up to 28.7 µM; activity, negative = inhibition: at the top concentration.
Method in brief: as §1

Structure (SMILES) | activity, negative = inhibition
O=C(O)c1cc(O)c2c(c1)[C@H]([C@H]1c3cc(C(=O)O)cc(O)c3C(=O)c3c(O[C@@H]4OC(CO)C(O)C(O)C4O)cccc31)c1cccc(O[C@@H]3OC(CO)C(O)C(O)C3O)c1C2=O (some centres undefined) | -11.2% (inactive)
CC(C)CN(C[C@@H](OP(=O)(O)O)[C@H](Cc1ccccc1)NC(=O)O[C@@H]1CCOC1)S(=O)(=O)c1ccc(N)cc1 | 6.63% (inactive)
CCC(C)n1ncn(-c2ccc(N3CCN(c4ccc(OCC5COC(Cn6cncn6)(c6ccc(Cl)cc6Cl)O5)cc4)CC3)cc2)c1=O (centres undefined) | -28.9% (inactive)
CC(C)CN(C[C@@H](O)[C@H](Cc1ccccc1)NC(=O)O[C@H]1CCOC1)S(=O)(=O)c1ccc(N)cc1 | 2.3% (inactive)
